# Screens as filed in PubChem BioAssay.
# DT40 TDP1 no CPT: qHTS for Inhibitors of human tyrosyl-DNA phosphodiesterase 1 (TDP1): qHTS in cells in absence of CPT; DT40 Tdp1-/- hTDP1 cells, no CPT, ATP luminescence, 48 h; Potency, µM (highest dose often 46.2 µM), most hits filed as inhibitors; 420,000 compounds, 15% hits; further: nearly all actives have a fitted effect of over 55% in size
#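 Chicken DT40 Tdp1-/- cells stably complemented with human TDP1 were seeded at 400 cells/well with DMSO in place of 20 nM camptothecin. After compound pinning, cells grew at least 48 hr at 37 °C; viability read by CellTiter-Glo luminescence.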
# Six1-Eya2 blk: Six1/Eya2 interaction inhibition | Q15475+O00167 | AlphaScreen GST-Six1/His-Eya2 binding, biochemical; active compounds read low | activity change, % (no concentration beside the values) | 360,000 compounds, 0.56% hits | AID 651725; in the data active means activity change below about -65%; inconclusive means mostly about -30% to -63%
# Target sequence (O00167 whole entry, looked up): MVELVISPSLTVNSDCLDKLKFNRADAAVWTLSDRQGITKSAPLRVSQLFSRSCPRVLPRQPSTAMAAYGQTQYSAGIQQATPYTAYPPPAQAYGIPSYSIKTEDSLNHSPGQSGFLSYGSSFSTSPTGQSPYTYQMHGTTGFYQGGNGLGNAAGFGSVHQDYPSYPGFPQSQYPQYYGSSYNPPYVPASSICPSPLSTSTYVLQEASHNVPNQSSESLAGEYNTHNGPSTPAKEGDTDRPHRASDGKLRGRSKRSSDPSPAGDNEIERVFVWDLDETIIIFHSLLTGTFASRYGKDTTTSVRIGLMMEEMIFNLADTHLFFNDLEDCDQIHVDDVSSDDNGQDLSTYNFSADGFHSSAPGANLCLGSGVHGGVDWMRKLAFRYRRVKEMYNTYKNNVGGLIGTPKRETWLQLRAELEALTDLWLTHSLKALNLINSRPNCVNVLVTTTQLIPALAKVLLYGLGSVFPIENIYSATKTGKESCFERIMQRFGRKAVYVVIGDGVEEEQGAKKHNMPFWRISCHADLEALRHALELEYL
# Target sequence (Q15475 whole entry, looked up): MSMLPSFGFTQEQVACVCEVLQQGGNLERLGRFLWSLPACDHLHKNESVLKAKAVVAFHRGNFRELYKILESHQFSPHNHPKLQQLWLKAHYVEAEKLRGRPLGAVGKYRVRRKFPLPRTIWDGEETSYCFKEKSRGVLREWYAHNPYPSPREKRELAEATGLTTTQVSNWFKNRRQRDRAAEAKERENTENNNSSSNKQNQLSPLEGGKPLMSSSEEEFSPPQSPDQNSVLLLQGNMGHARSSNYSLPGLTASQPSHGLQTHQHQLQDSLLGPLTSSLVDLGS
#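 GST-Six1 + His-Eya2 (5X stock: 250/500 nM); Tris pH 8.0, 300 mM NaCl, 0.05% BSA, 0.02% Tween 20; GSH donor/Ni acceptor beads; 1 h 37 °C dark; AlphaScreen readout.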
# IL-1B inflam inh: inflammasome signaling inhibition, IL-1 beta readout | THP-1 LPS/ATP IL-1B secretion, AlphaLISA, 16 h; active compounds read low | activity change, % at 57.5 µM | 360,000 compounds, 4.7% hits; in the data active means activity change below about -50%; inconclusive means mostly about -30% to -49%
#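 Secreted IL-1B measured by AlphaLISA bead assay after 16 h compound exposure of THP-1 cells; compounds (final up to 57.5 uM) added 1 h before LPS (250 ng/mL) and ATP (1.25 mM) stimulation; lower signal means less secretion.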
# TDP1 block: TDP1 (human) enzyme inhibition; Potency, µM (doses to about 130 µM), most hits filed as inhibitors; Q9NUW8; 350,000 compounds, 0.28% hits; AID 485290; recombinant TDP1, AlphaScreen DNA substrate cleavage; further: nearly all actives have a fitted effect of over 40% in size
#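 E. coli-derived human Tdp1, 1 nM final. Cpd preinc 15 min RT; substrate 15 nM final, 5 min RT; AS bead mix 10 ug/ml final, 10 min RT. Signal loss = tyrosine-FITC cleavage. No-enzyme wells = max signal.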
# TDP1 cell CPT: DT40-hTDP1 cell growth loss with CPT. Potency, µM (highest dose often 46.2 µM), most hits filed as inhibitors. chicken DT40 Tdp1-/-;hTDP1 cells + 20 nM CPT, ATP luminescence, 48 h. 420,000 compounds, 12% hits. AID 686979; further: nearly all actives have a fitted effect of over 55% in size
#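 Chicken DT40 Tdp1-/- cells complemented with human TDP1, 400 cells/well, exposed to compounds plus 20 nM camptothecin for at least 48 h at 37 C; viability read as ATP content by CellTiter-Glo luminescence.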
# CtBP-E1A blk: CtBP/E1A binding inhibition. AlphaScreen GST-E1A/His-CtBP binding, 1536-well; active compounds read low. activity change, % (concentration not given with the values). 340,000 compounds, 0.49% hits; in the data active means activity change below about -65%; inconclusive means mostly about -30% to -63%
#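 In 5 uL wells, 23 nL compound meets equimolar GST-E1A and His-CtBP (5X stock 125 nM each) for 2 h, 37 °C. Beads (5X, 50 ug/mL) then 1 h, 37 °C, dark.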
# A number is an active result; 0 = inactive; ? = inconclusive; - = no result given; [ ] = another dose, or the depositor's remark. Only some compounds are listed: those with a hit (about 18% of all), similar ones and a draw of the others. Unless noted, the call rests on the fitted dose curve; in most records, active means well fitted curve in the direction sought with a large enough effect; inconclusive means small, poorly fitted or top-dose-only effect, or another doubt; inactive means no such curve, though single readings can be large; an effect the other way counts as inactive or inconclusive.
SMILES,DT40 TDP1 no CPT,Six1-Eya2 blk,IL-1B inflam inh,TDP1 block,TDP1 cell CPT,CtBP-E1A blk
N#C/C(=N\Nc1ccccc1)C(=N)N1CCCCCC1,0,0,0,0,?,0
Cc1cnc(C=O)c2cccc([N+](=O)[O-])c12,3.7µM,0,?,-,5.8µM,0
COC(=O)[C@]12CCCCC=C1N(CCC1=CCCCC1)C(=O)[C@H](CC(=O)NCCC(C)C)C2,?,0,?,-,?,0
CC(C)C[C@H](NC(=O)N1CC(=O)Nc2ccccc21)C(=O)N[C@@H](Cc1ccccc1)C(=O)O,0,0,0,-,0,0
COC(=O)c1scc(-c2ccc(C)cc2)c1S(=O)(=O)N1CCN(c2cccc(OC)c2)CC1,5.8µM,-,-,0,9.2µM,-
Cc1[nH]c2ccc(-c3n[nH]c(=S)n3-c3ccccc3)cc2c1C,?,0,0,0,0,0
CCOc1ccccc1NC(=O)CN1C(=O)COc2ccc(S(=O)(=O)N3CCCCC3)cc21,23µM,-,-,0,21µM,-
CCOc1ccc(NC(=O)[C@@H](NC(=O)c2ccco2)C(C)C)cc1,0,0,0,-,0,-
Cc1c(C)c2c(OCC(=O)NC3CC3)cc3c(c2oc1=O)CCC(C)(C)O3,0,0,?,-,0,?
O=C(CCc1ccccc1)NC1(Cc2ccccc2)CCN(CCc2cccs2)C1=O (stereo unspecified),?,0,?,0,?,0
CCOc1ccc(N(CC)S(=O)(=O)N2CCCC(C(=O)Nc3cc(Cl)ccc3C)C2)cc1 (stereo unspecified),16µM,-,-,0,21µM,-
Cc1ccc(NC(=O)Cc2ccc(Cl)cc2)cc1S(=O)(=O)N1CCCCCC1,?,0,?,0,?,0
Cn1c2ccccc2c2cnn(CC(=O)NCCCN3CCN(c4ccccc4F)CC3)c(=O)c21,15µM,0,0,0,?,-
COCCNC(=O)CSc1nc(-c2ccc(F)cc2)[nH]c1-c1ccc(Cl)cc1,25.9µM,-,-,0,?,-
COCCNC(=O)C1(C)Cc2c(-c3cccc(C(F)(F)F)c3)ccnc2O1 (stereo unspecified),9.2µM,0,0,-,9.2µM,0
CCN(CC)CCC(=O)N1c2ccccc2Sc2ccc(Cl)cc21,?,0,-71,0,15µM,0
COc1ccccc1CNC(=O)Cn1cc2c(n1)-c1c(oc(C(=O)N3CCOCC3)c1C)CC2,23µM,-,-,0,?,-
Cc1ccccc1C(=O)N1CCCC(N2CCN(Cc3ccc4c(c3)OCO4)CC2)C1 (stereo unspecified),0,0,0,0,?,0
Cc1cccc(N2CCN(C(=O)Cn3c(C)c4cnn(-c5ccccc5)c(=O)c4c3C)CC2)c1C,5.8µM,-,-,0,7.31µM,-
COc1ccc(N(Cc2ccccc2)C(=O)CSc2nnc(Cn3nnc4ccccc43)o2)cc1,23µM,0,0,0,26µM,0
O=C(O)/C(=C\c1cn(-c2ccccc2)nc1-c1cccnc1)NC(=O)c1ccccc1,0,0,0,0,0,0
Cn1c(SCC(=O)N2CCN(c3ccccc3)CC2)nnc1-c1ccco1,0,0,0,0,0,0
Cc1cc(C(=O)COC(=O)c2ccc(O)cc2O)c(C)n1C(C)C,13µM,0,0,0,18µM,-
CCCOc1ccc(NC(=O)CC2C(=O)N(Cc3ccccc3)C(=S)N2Cc2cccs2)cc1 (stereo unspecified),20.6µM,0,?,0,9.2µM,0
COc1ccc(CNC(=O)C(=O)NCC2OCCN2S(=O)(=O)c2ccc(C)cc2)cc1 (stereo unspecified),0,0,0,0,?,0
SMILES,DT40 TDP1 no CPT,Six1-Eya2 blk,IL-1B inflam inh,TDP1 block,TDP1 cell CPT,CtBP-E1A blk
COc1ccc(OC)c(N(CC(=O)NC2CCCCCC2)S(=O)(=O)c2ccc(C)cc2)c1,23µM,0,0,0,23µM,0
Cc1cccc2sc(N(CCN(C)C)C(=O)c3ccc4ccccc4c3)nc12,?,0,0,0,?,-
Cc1nn(-c2ccccc2)c2c1N(CC(=O)N1CCN(c3ccc(F)cc3)CC1)C(=O)CS2,21µM,-,-,0,?,-
c1ccc2c(c1)nc1n2C2(N3CCOCC3)CCCC2C1N1CCOCC1 (stereo unspecified),0,0,0,0,0,0
CC(=O)Oc1ccc(/C=c2\sc3ncnn3c2=O)cc1,?,0,0,0,21µM,0
Cc1cc(N2CCOCC2)nc2ccccc12,0,0,0,0,0,0
COC(=O)NC1c2ccccc2Oc2ccc(C)cc21 (stereo unspecified),?,0,0,-,0,0
O=C(NC(Sc1ccc(Cl)cc1)C(=O)O)c1ccccc1 (stereo unspecified),?,0,0,-,21µM,0
COc1ccccc1N(Cc1cc(=O)[nH]c2ccccc12)C(=O)c1cccc([N+](=O)[O-])c1,?,0,0,0,20.6µM,0
CCCOc1ccc(-c2nc(C#N)c(NCC3CCCO3)o2)cc1 (stereo unspecified),?,0,0,0,0,0
COC(=O)c1cc2nc(-c3ccc(OC)c(OC)c3)cc(C(F)(F)F)n2n1,0,0,0,0,0,0
O=C(c1ccc2c(c1)N(Cc1ccc(F)cc1)C(=O)c1ccccc1S2(=O)=O)N1CCN(Cc2ccccc2)CC1,8.2µM,-,-,0,12µM,-
CC(C)c1ccc(Nc2nnc(SCC(=O)NCC3CCCO3)s2)cc1 (stereo unspecified),16.4µM,0,0,0,?,0
CN(C)CCCNS(=O)(=O)c1ccc(NC2CCCCCC2)c([N+](=O)[O-])c1,2.3µM,0,-71,-,2.9µM,0
CN(C(=O)c1ccc2c(c1)N(Cc1ccccc1F)C(=O)c1ccccc1S2(=O)=O)C1CCCCC1,23µM,-,-,0,?,-
O=C(O)Cc1ccc(C(=O)c2ccccc2)s1,0,0,0,0,0,0
O=C(NCCS(=O)(=O)N1CCN(c2ccc(F)cc2)CC1)c1cccc(C(F)(F)F)c1,18µM,-,-,0,?,-
CCOCc1ccccc1Nc1ncnc2onc(-c3ccc(Cl)cc3)c12,?,-,-,0,0,-
COc1cccc(Cc2nc3ccccc3nc2SCC(=O)N2CCN(c3ccccc3)CC2)c1,23µM,-,-,0,?,-
CCOc1ccc(-c2cc(C(=O)NCc3ccc(C)cc3)c3ccccc3n2)cc1,0,-,-,0,0,-
CCN(c1cccc(C)c1)S(=O)(=O)c1ccc(-c2cc(C)no2)s1,2.59µM,0,0,0,2.91µM,-
COc1cc(N2N=C(c3ccccc3)CC2c2ccccc2)c(C=O)cc1C=O (stereo unspecified),18µM,0,0,-,?,0
CCOc1ccccc1N(CC(=O)NC1CCCCC1)S(=O)(=O)c1ccc(C)cc1,21µM,0,0,0,?,0
COc1ccc(-c2cc(C(F)(F)F)n3nc(C(=O)Nc4cccc(Cl)c4C)cc3n2)cc1,0,-,-,0,0,-
